Results published in article PMC5540273 (PLoS ONE, 2017).

Legend:
Conditions in all cases: concentration: 1 μM, replicates: in singlicate; n = 1
PAK6 = tested on: PAK6
PAK7 = tested on: PAK7
PCTK1 = tested on: T1, PCTK1
T1 construct: gene CDK16

PCTK2 = tested on: T2, PCTK2
T2 construct: gene CDK17

PCTK3 = tested on: T3, PCTK3
T3 construct: gene CDK18

PDGFRA = tested on: PDGFRA
PDGFRB = tested on: PDGFRB
PDPK1 = tested on: PDPK1
PFTAIRE2 = tested on: PFTAIRE2
PFTK1 = tested on: T4, PFTK1
T4 construct: gene CDK14

PHKG1 = tested on: PHKG1
PHKG2 = tested on: PHKG2
PIK3C2B = tested on: PIK3C2B
PIK3C2G = tested on: PIK3C2G
PIK3CA = tested on: PIK3CA
PIK3CB = tested on: PIK3CB
PIK3CD = tested on: PIK3CD
PIK3CG = tested on: PIK3CG
PIK4CB = tested on: T5, PIK4CB
T5 construct: gene PI4KB

PIKFYVE = tested on: PIKFYVE
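Note: KINOMEscan kinase panel screen.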

| SMILES | %Inh (PAK6) [%] | %Inh (PAK7) [%] | %Inh (PCTK1) [%] | %Inh (PCTK2) [%] | %Inh (PCTK3) [%] | %Inh (PDGFRA) [%] | %Inh (PDGFRB) [%] | %Inh (PDPK1) [%] | %Inh (PFTAIRE2) [%] | %Inh (PFTK1) [%] | %Inh (PHKG1) [%] | %Inh (PHKG2) [%] | %Inh (PIK3C2B) [%] | %Inh (PIK3C2G) [%] | %Inh (PIK3CA) [%] | %Inh (PIK3CB) [%] | %Inh (PIK3CD) [%] | %Inh (PIK3CG) [%] | %Inh (PIK4CB) [%] | %Inh (PIKFYVE) [%] |
| --- | --- | --- | --- | --- | --- | --- | --- | --- | --- | --- | --- | --- | --- | --- | --- | --- | --- | --- | --- | --- |
| COC(=O)c1c(-c2ccccc2)c2cc(C(=O)O)ccc2c(=O)n1Cc1ccccc1 | 16 | 0 | 8 | 0 | 0 | 65 | 99.4 | 14 | 0 | 0 | 0 | 24 | 3 | 0 | 0 | 13 | 0 | 7 | 0 | 2 |
| Cl.NC(=O)c1cccc(Nc2nccc(Nc3ccc(Oc4cccc(Cl)c4)c(Cl)c3)n2)c1 [GW659008] | 0 | 5 | 0 | 7 | 9 | 0 | 68 | 0 | 4 | 8 | 4 | 0 | 0 | 0 | 0 | 0 | 0 | 0 | 82 | 0 |
| O=C(Nc1ccc2c(c1)OCO2)NC1CCN(c2ccnc(Nc3ccc(F)cc3)n2)C1 (stereo not drawn) [GSK1379724] | 22 | 0 | 3 | 0 | 3 | 0 | 31 | 0 | 8 | 8 | 0 | 0 | 0 | 0 | 0 | 0 | 10 | 0 | 39 | 0 |
| Cc1ccc(NC(=O)Nc2cccc(Cl)c2)cc1-c1ccc(C(=O)Nc2ccncc2)cc1 [GSK1398468] | 0 | 1 | 0 | 0 | 0 | 43 | 99.9 | 0 | 16 | 20 | 0 | 11 | 0 | 0 | 8 | 0 | 0 | 0 | 0 | 2 |
| Cl.c1ccc(-c2n[nH]cc2-c2ccnc(-c3ccc(CN4CCOCC4)cc3)c2)nc1 [GW776245] | 14 | 0 | 0 | 11 | 6 | 0 | 0 | 21 | 19 | 0 | 0 | 14 | 16 | 0 | 0 | 0 | 0 | 33 | 0 | 0 |
| Nc1ncnc2[nH]c(-c3ccccc3)nc12 [AH5015] | 0 | 0 | 3 | 0 | 0 | 9 | 42 | 21 | 6 | 11 | 0 | 0 | 0 | 0 | 0 | 0 | 0 | 0 | 37 | 8 |
| COc1cc2ncn(-c3cc(OCC4CCCO4)c(C(N)=O)s3)c2cc1OC (stereo not drawn) [GSK204607] | 0 | 12 | 0 | 0 | 0 | 0 | 32 | 0 | 1 | 24 | 0 | 3 | 0 | 0 | 0 | 0 | 0 | 19 | 0 | 0 |
| COc1cccc(NC(=O)NC2CCN(c3ccnc(Nc4ccc(F)cc4)n3)C2)c1 (stereo not drawn) [GSK1379721] | 0 | 10 | 1 | 14 | 19 | 9 | 42 | 0 | 28 | 0 | 0 | 0 | 11 | 0 | 3 | 0 | 0 | 13 | 0 | 31 |
| O=C(O)COc1ncnc2cc(-c3ccc4[nH]ncc4c3)sc12 | 0 | 7 | 17 | 0 | 0 | 45 | 31 | 0 | 0 | 12 | 13 | 3 | 0 | 23 | 0 | 47 | 5 | 0 | 35 | 12 |
| CCn1c(-c2ccccn2)nc2cnccc21 [SB-736398] | 0 | 0 | 3 | 0 | 17 | 0 | 0 | 97 | 0 | 16 | 0 | 0 | 0 | 0 | 0 | 18 | 5 | 0 | 0 | 32 |
| Cc1cc(N2Cc3ccccc3C2)nc(Nc2ccc(S(=O)(=O)N3CCOCC3)cc2)n1.Cl [GSK1669917] | 0 | 0 | 0 | 0 | 0 | 0 | 2 | 0 | 0 | 23 | 14 | 0 | 0 | 0 | 0 | 0 | 0 | 48 | 100 | 0 |
| CN(C)CCN(C)C(=O)c1cc(-c2ccncc2)c(-c2ccc(Cl)c(O)c2)o1.Cl.Cl [SB-710397] | 0 | 0 | 4 | 0 | 0 | 0 | 22 | 0 | 0 | 0 | 0 | 0 | 0 | 0 | 0 | 18 | 40 | 0 | 7 | 47 |
| CS(=O)(=O)c1ccc(-c2c(-c3ncn[nH]3)sc(N3CCOCC3)c2C#N)cc1 | 12 | 0 | 0 | 3 | 14 | 6 | 20 | 0 | 0 | 13 | 9 | 7 | 0 | 14 | 96.9 | 97.3 | 65 | 57 | 0 | 40 |
| CCn1c(-c2cccnc2O)nc2cnccc21 [SB-736715] | 0 | 3 | 0 | 0 | 0 | 0 | 0 | 0 | 11 | 0 | 0 | 3 | 0 | 0 | 0 | 0 | 0 | 1 | 24 | 22 |
| Cc1c(Cn2ccn3c(=O)cc(N4CCOCC4)nc23)cccc1C(F)(F)F [GSK2289044] | 4 | 27 | 2 | 0 | 8 | 0 | 21 | 17 | 17 | 13 | 0 | 10 | 20 | 6 | 21 | 100 | 92 | 29 | 0 | 0 |
| Cc1ccc(NC(=O)Nc2cc(C(C)(C)C)nn2-c2ccccc2)cc1 [GSK1014915] | 0 | 0 | 6 | 0 | 27 | 36 | 98.9 | 0 | 10 | 9 | 4 | 0 | 0 | 0 | 0 | 0 | 0 | 0 | 4 | 0 |
| COc1ccccc1CNC(=O)c1cc(C(=O)c2ccccc2C)c[nH]1 [GSK364507] | 0 | 0 | 4 | 0 | 27 | 0 | 52 | 0 | 0 | 22 | 1 | 0 | 0 | 0 | 0 | 0 | 0 | 0 | 16 | 0 |
| Nc1nc(-c2nccs2)c(-c2ccnc3ccccc23)s1 [GW693542] | 9 | 0 | 8 | 0 | 5 | 0 | 1 | 0 | 13 | 17 | 2 | 0 | 0 | 0 | 0 | 0 | 0 | 0 | 0 | 0 |
| Cl.Oc1ccc(-c2nc(-c3ccccc3)[nH]c2-c2ccncc2)cc1 [SB-428218] | 0 | 0 | 4 | 0 | 20 | 0 | 13 | 0 | 0 | 21 | 49 | 0 | 0 | 0 | 0 | 0 | 0 | 0 | 0 | 46 |
| CC1=C(C(=O)Nc2cc3cn[nH]c3cc2F)C(c2ccc(C(F)(F)F)cc2)CC(=O)N1 (stereo not drawn) [GSK429286] | 0 | 0 | 3 | 0 | 5 | 0 | 18 | 0 | 0 | 12 | 0 | 0 | 0 | 0 | 0 | 0 | 34 | 0 | 0 | 0 |
| Cc1nnc(-c2ccc3occ(-c4ccc(S(C)=O)cc4)c3c2)[nH]1 (stereo not drawn) | 13 | 5 | 8 | 0 | 0 | 36 | 0 | 0 | 24 | 6 | 15 | 16 | 3 | 17 | 9 | 28 | 0 | 5 | 0 | 17 |
